{"source": "PubChem BioAssay", "note": "Several values for one entry are separate records, joined by “and”; a condition that tells them apart may be missing. Equal entries are not always repeated. Activity calls are given as the source filed them.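 How the source made its calls: active means inhibition at or above 50% relative to wild type and mutant plate controls; inactive means inhibition below 50%.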"}
{"assay": "loss of swimming-algae plug formation – whole organism, Chlamydomonas reinhardtii, WT vs cilia-less mutant, absorbance, 96-well, primary screen (AID 463189);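 further: 0% = wild type cc124 cells in DMSO and 100% = ciliumless bld1 mutant cells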", "conditions": "Chlamydomonas reinhardtii gravitaxis, OD600 absorbance, 2 days; at 10 µM; hits give high values"}
{"smiles": "C[N+](C)(C)CCOC(N)=O", "inhibition": "7.07% (inactive)"}
{"smiles": "Cc1nc(N=Nc2ccc(C(=O)O)cc2)c(COP(=O)(O)O)c(C=O)c1O", "inhibition": "8.14% (inactive)"}
{"smiles": "Nc1c2c(nc3ccccc13)CCCC2O", "note": "(stereo not given)", "inhibition": "2% (inactive)"}
{"smiles": "O=C(Cc1ccc(Cl)c(Cl)c1)OCCN1CCCC1", "inhibition": "-10.1% (inactive)"}
{"smiles": "CC(C)(C)NCC(O)c1ccc(O)c(CO)c1", "note": "(stereo not given)", "inhibition": "2.6% (inactive) and 2.52% (inactive)"}
{"smiles": "O=C(O)CCC/C=C\\C[C@@H]1[C@@H](/C=C/[C@H](O)C2Cc3ccccc3C2)[C@@H](F)C[C@@H]1O", "inhibition": "-14% (inactive)"}
{"smiles": "CCN(c1nc(N)c(C(=O)N=C(N)N)nc1Cl)C(C)C", "inhibition": "7.11% (inactive)"}
{"smiles": "NC[C@H](O)c1ccc(O)c(O)c1", "inhibition": "6.74% (inactive)"}
{"smiles": "NC(Cc1ccc(Cl)cc1)C(=O)O", "note": "(stereo not given)", "inhibition": "-1.92% (inactive)"}
{"smiles": "C=C[C@H]1CN2CCC1C[C@@H]2[C@@H](O)c1ccnc2ccc(OC)cc12", "note": "(stereo not given in full)", "inhibition": "5.44% (inactive)"}
{"smiles": "COc1cccc2c1[C@@H]1CN(CCCCn3c(=O)[nH]c4c(sc5ncc(-c6ccccc6)nc54)c3=O)C[C@@H]1CO2", "inhibition": "4.24% (inactive)"}
{"smiles": "O=C(O)CCC(NC(=O)c1ccccc1C(=O)O)C(=O)O", "note": "(stereo not given)", "inhibition": "1.62% (inactive)"}
{"smiles": "NC(N)=[N+]1CCc2ccccc2C1", "inhibition": "-2.7% (inactive)"}
{"smiles": "NCCS(=O)(=O)O", "inhibition": "8.8% (inactive)"}
{"smiles": "NC1CCN(c2cccc(Cl)n2)CC1", "inhibition": "-3.28% (inactive)"}
{"smiles": "NC(N)=NCCC[C@H](N)C(=O)O", "inhibition": "-8.92% (inactive)"}
{"smiles": "Cn1c(=O)c2[nH]c(C3CCCC3)nc2n(C)c1=O", "inhibition": "-2.05% (inactive)"}
{"smiles": "Cc1cn([C@H]2C[C@@H](N=[N+]=[N-])[C@@H](CO)O2)c(=O)[nH]c1=O", "inhibition": "-6.23% (inactive)"}
{"smiles": "O=c1[nH]c(=O)n([C@H]2C[C@H](O)[C@@H](CO)O2)cc1/C=C/Br", "inhibition": "6.74% (inactive)"}
{"smiles": "O=c1[nH]cnc2[nH]ncc12", "inhibition": "6.04% (inactive)"}
{"smiles": "O=C(O)CCCCCCCC(=O)O", "inhibition": "5.5% (inactive)"}
{"smiles": "CC1CCN=C(N)S1", "note": "(stereo not given)", "inhibition": "0.783% (inactive)"}
{"smiles": "CC(/C=C/c1cccc(Oc2ccc(F)cc2)c1)N(O)C(N)=O", "note": "(stereo not given)", "inhibition": "4.78% (inactive)"}
{"smiles": "NCCNC(=O)c1ccc(Cl)cc1", "inhibition": "5.46% (inactive)"}
{"smiles": "COC(=O)[C@H](NC(=O)c1cc(-c2ccccc2)nc2ccccc12)c1ccccc1", "inhibition": "1.92% (inactive)"}
{"smiles": "C[N+](C)(CCCCCC[N+](C)(C)CCCN1C(=O)c2cccc3cccc(c23)C1=O)CCCN1C(=O)c2cccc3cccc(c23)C1=O", "inhibition": "101% (active)"}
{"smiles": "CCN1CCc2nc(N)oc2CC1", "inhibition": "6.74% (inactive)"}
{"smiles": "NC(=S)NCCCC(N)C(=O)O", "note": "(stereo not given)", "inhibition": "0.102% (inactive)"}
{"smiles": "Nc1ncnc2c1c(-c1ccc(Oc3ccccc3)cc1)cn2C1CCCC1", "inhibition": "35.3% (inactive)"}
{"smiles": "O=C1Nc2ccc(I)cc2/C1=C/c1cc(Br)c(O)c(Br)c1", "inhibition": "-6.77% (inactive)"}
{"smiles": "OCc1cc(C(O)CNCCCCCCOCCCCc2ccccc2)ccc1O", "note": "(stereo not given)", "inhibition": "6.68% (inactive)"}
{"smiles": "C[C@@H](NCCc1ccc(O)cc1)[C@@H](O)c1ccc(O)cc1", "inhibition": "2.54% (inactive)"}
{"smiles": "CCCCCCCC/C=C\\CCCCCCCC(=O)NCCO", "inhibition": "-7.05% (inactive)"}
{"smiles": "CC(C)C[C@H](NC(=O)C1OC1C(=O)O)C(=O)NCCCCN=C(N)N", "note": "(stereo not given in full)", "inhibition": "-4.58% (inactive)"}
{"smiles": "CCN1CCC[C@H]1CNC(=O)c1cc(S(N)(=O)=O)ccc1OC", "inhibition": "3.94% (inactive)"}
{"smiles": "OC(CN1CCN(c2cccc(Cl)c2)CC1)C(c1ccccc1)c1ccccc1", "note": "(stereo not given)", "inhibition": "4.93% (inactive)"}
{"smiles": "C=CC[C@H](N)C(=O)O", "inhibition": "4.13% (inactive)"}
{"smiles": "Nc1ncnc2c1ncn2[C@@H]1O[C@H](CO)[C@H](O)C1O", "note": "(stereo not given in full)", "inhibition": "5.53% (inactive)"}
{"smiles": "COc1ccc(C(=O)NCc2cccnc2)cc1C(=O)NCc1cccnc1", "inhibition": "6.89% (inactive)"}
{"smiles": "OCC1O[C@H](O)C(Cl)C(O)C1O", "note": "(stereo not given in full)", "inhibition": "4.68% (inactive)"}
